Source: PubChem
Many of the other results were omitted from the sample, so hits are more common in it than they were.
Chlamy TAG – inducers of TAG accumulation in Chlamydomonas, primary screen, qHTS, Chlamydomonas reinhardtii. Nile Red fluorescence, 72 h. calls only at 10 µM (by protocol). hit rate 0.84% among 44,000. AID 1159537, 2015; call rule not given here;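 further: hits raise Nile Red signal meaning more stored TAG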
Starred values were filed as active, the others as inactive; i = inactive; + = active, no number.

SMILES | Chlamy TAG
OC1CCN(CCc2ccccc2)CC1 | i
CCOc1cc(/C=C/[N+](=O)[O-])cc(Br)c1O | i
CN1CCN(Cc2ccc([N+](=O)[O-])cc2)CC1 | i
COc1cc(CN2C[C@@H]3C[C@@H](C2)c2cccc(=O)n2C3)cc(I)c1O | i
Cc1ccc(CN2CCN(c3ccccc3C)CC2)cc1 | i
Cc1cccc(CN2CCN(CCO)CC2)c1 | i
CCCCc1nc2ccccc2c(=O)n1-c1ccc([N+](=O)[O-])cc1 | i
Clc1ccc(CN2CCN(Cc3ccc4c(c3)OCO4)CC2)cc1 | i
COc1ccc(N2CCN(Cc3ccc([N+](=O)[O-])cc3)CC2)cc1 | i
COc1ccccc1CNCCc1ccc(OC)c(OC)c1 | i
Cc1ccc(CN2CCN(c3ccc(F)cc3)CC2)cc1 | +
O=c1c2ccccc2nc(/C=C/c2cccc([N+](=O)[O-])c2)n1-c1ccccn1 | i
Fc1ccccc1N1CCN(Cc2ccc(Cl)cc2)CC1 | i
CCc1ccc(CN2CCN(CCO)CC2)cc1 | +
COc1cc(CN2CCN(C)CC2)cc(OC)c1 | i
Cc1cccc(CN2CCN(c3cccc(C)c3C)CC2)c1 | i
O=C(Nc1ccc(Cl)cc1C(=O)c1ccccc1)c1ccc([N+](=O)[O-])o1 | i
O=C1NC(=O)C(c2ccccc2)(c2ccccc2)C(=O)N1 | i
Oc1ccc(CN2CCN(c3ccccc3Cl)CC2)cc1 | +
